Here are results for 89 compounds from the supplement of paper PMC7858590.

Where “and” joins values, the source holds several entries; their conditions need not be identical. Equal values may be shown once. ± gives the standard deviation of the averaged measurements. The full ranking holds about 3,800 compounds; the median of “cell shape (eccentricity) Z-score vs DMSO control” is about 1.1, and the lowest 2% start at about -4.7. Many of the other results were omitted from the sample, so the lowest values are more common in it than they were.

The subject of the test is human monocyte-derived macrophages (M0). The experiment in a line: cell shape (eccentricity) Z-score vs DMSO control; higher = more elongated, M2-like morphology. Particulars: 20 µM; 24 h; macrophage state: M0 (M-CSF). On the procedure:
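Primary human monocyte-derived macrophages (M-CSF differentiated, pooled from 4 donors, 5000 cells/well in 384-well plates) were treated with each compound at 20 uM for 24 h, then fixed and stained with phalloidin/DAPI and imaged on an Opera Phenix (6 fields, about 1000 cells/well). Cell eccentricity was measured with CellProfiler, and a Z-score (t-test) was computed against 4 DMSO control wells in the same row. Negative values mean round (M1-like) cells and positive values mean elongated (M2-like) cells; the paper's hit cutoffs are Z <= -4 (M1) and Z >= 6 (M2). Scale: negative = round, M1-like.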
As for `CCOC(=O)[C@H](CCc1ccccc1)N[C@@H](C)C(=O)N1Cc2ccccc2C[C@H]1C(=O)O`, the “cell shape (Z-score)” value is 2.22. Regarding `O=C(Nc1ccc([N+](=O)[O-])cc1O)Nc1ccccc1Br`, the “cell shape (Z-score)” value was -4.95 ± 7.5.

For the compound `OCCOCCN1CCN(C2=Nc3ccccc3Sc3ccccc32)CC1`, the “cell shape (Z-score)” value is 2.19. Take `C=C1CCC2C(CC2(C)C)C(=O)CCC1O` (centres undefined): the “cell shape (Z-score)” value turned out to be -1.93. With `CC(=O)NC(C(=O)O[C@H]1CCC(C)(C)[C@@H]2CC=C3C(=O)OCC3(O)[C@@]12C)C(C)C` (some centres undefined), the “cell shape (Z-score)” value is 0.522 ± 0.68.

As for `COc1ccc(C(=C2C(=O)Nc3ccccc32)c2ccc(OC)cc2)cc1`, the “cell shape (Z-score)” value was 1.61.

On to `COC(=O)C(CCCNC(=N)N)NC(=O)CCCc1c(-c2ccccc2)[nH]c2c(F)cc(F)cc12` (centres undefined), for which the “cell shape (Z-score)” value came to 6.11. The same measure for `Cc1oc(=O)oc1CN1CCN(c2cc3c(cc2F)c(=O)c(C(=O)O)c2n3C(C)S2)CC1` (centres undefined): -5.14; for `CNc1cc(NS(=O)(=O)c2ccc(N)cc2)nc(NC)n1`: 3.31. The value for `C=C1C(=O)O[C@@H]2/C=C(\C)CC/C=C(\C)CC[C@@H]12` was -1.08; that for `c1ccc2nc(C3=NCCN3)cnc2c1` was 1.3. The value for `CC(=O)C(C#N)C(=O)Nc1cc(Br)ccc1Br` (centres undefined) was -5.16. For `CC1(C)C(=O)C=C[C@@]2(C)C1CC(=O)[C@]1(C)C2CC[C@@]2(C)[C@H](c3ccoc3)OC(=O)[C@H]3O[C@]321` (some centres undefined), the “cell shape (Z-score)” value came out at -1.42. The same measure for `O=C(/C=C/c1ccccc1)CC(=O)/C=C/c1ccccc1`: -8.63; for `COc1cc(OC2OC(COC3OCC(O)(CO)C3O)C(O)C(O)C2O)c2c(-c3ccc(O)c(O)c3)cc(=O)oc2c1` (centres undefined): -0.273.

Take `COc1cc(C)c2c(c1C=O)Oc1c(c(C)c(O)c3c1C(O)OC3=O)OC2=O` (centres undefined): the “cell shape (Z-score)” value was found to be -1.59. The value for `COc1c(-c2coc3cc4c(cc3c2=O)CC(O)C(C)(C)O4)ccc2c1C=CC(C)(C)O2` (centres undefined) was -0.764. The value for `CCOC(=O)C1C(=O)C(=O)Nc2ccccc21` (centres undefined) was 2.09; that for `C[C@@](Cc1ccc(O)c(O)c1)(NN)C(=O)O` was 1.55; that for `CC1(C)CCC(CN2CCN(c3ccc(C(=O)NS(=O)(=O)c4ccc(NCC5CCOCC5)c([N+](=O)[O-])c4)c(Oc4cnc5[nH]ccc5c4)c3)CC2)=C(c2ccc(Cl)cc2)C1` was 6.74. Turning to `Cc1cc(O)c2c(c1)C(=O)C1=C(C2=O)C(O)C(O)C(O)C1O` (centres undefined), the “cell shape (Z-score)” value was -13.9. The value for `O=C(CCCN1CCC(O)(c2ccc(Cl)cc2)CC1)c1ccc(F)cc1` was -2.24; that for `N#Cc1nc2c(nc1C#N)-c1ccc(Cl)cc1C2=O` was 2.23; that for `O=C(O)Cc1nn(Cc2ccc(Br)cc2F)c(=O)c2ccccc12` was -4.79.

As for `CC(=O)O[C@@H]1CC2C(C)(C)C(=O)CC[C@]2(C)C2CC[C@@]3(C)[C@H](c4ccoc4)OC(=O)C4OC43[C@@]21C` (some centres undefined), the “cell shape (Z-score)” value was -5.48.

On to `CC1CC(=O)C2C(O)(C1)CC(O)C13OC21C(=O)c1cccc(O)c1C3O` (centres undefined), for which the “cell shape (Z-score)” value was 3.39 ± 2.6. The same measure for `Nc1ccccc1NC(=O)c1ccc(CNC(=O)OCc2cccnc2)cc1`: -10.6 ± 0.74. The same measure for `CC[N+](C)(CC)CC(=O)Nc1c(C)cccc1C`: -0.632. The same measure for `CC(C)(C)c1ccc(S(=O)(=O)NCc2ccc(C(=O)Nc3cccnc3)cc2)cc1`: 1.14; for `Cc1cc(N2CCCCC2)nc2ccccc12`: 0.281; for `O=c1c(OC2OC(CO)C(O)C(O)C2OC2OC(CO)C(O)C(O)C2O)c(-c2ccc(O)cc2)oc2cc(O)cc(O)c12` (centres undefined): 0.138 ± 1.7.

`C[C@@H](Oc1cc(-n2cnc3ccc(CN4CCN(C)CC4)cc32)sc1C(N)=O)c1ccccc1C(F)(F)F`: the “cell shape (Z-score)” value worked out at 3.02.

With `COc1cc(C)c2c(=O)cc(-c3ccccc3)oc2c1`, the “cell shape (Z-score)” value is 1.41. The value for `CCCCCCCCCCCCCCCCCCc1ccc(C(=O)C=CC(=O)O)cc1` was 0.47. For `C=C[C@@](C)(O)CCC1C(=C)CCC2[C@@](C)(CO)CCC[C@]12C` (some centres undefined), the “cell shape (Z-score)” value is 4.09. With `COC(CCc1ccc(O)c(O)c1)CC(=O)CCc1ccc(O)c(O)c1` (centres undefined), the “cell shape (Z-score)” value was 1.18. The value for `O=C1C[C@@H](c2ccc(O)c(O)c2)Oc2cc(O[C@@H]3O[C@H](CO)[C@@H](O)[C@H](O)[C@H]3O)cc(O)c21` was 0.661 ± 1.8; that for `CC1(C)CC[C@]2(C(=O)O[C@@H]3O[C@H](CO)[C@@H](O)[C@H](O)[C@H]3O)CC[C@]3(C)C(=CCC4[C@@]5(C)C[C@H](O)[C@H](O[C@@H]6O[C@H](C(=O)O)[C@@H](O)[C@H](O)[C@H]6O)[C@@](C)(CO)C5CC[C@]43C)C2C1` (some centres undefined) was 0.273; that for `O=C(O)Cc1nn(Cc2nc3cc(C(F)(F)F)ccc3s2)c(=O)c2ccccc12` was 1.57. On to `c1ccc(COCCCc2cnc[nH]2)cc1`, for which the “cell shape (Z-score)” value was 2.2.

For `CN1C(C(=O)Nc2ccccn2)C(=O)c2ccccc2S1(=O)=O` (centres undefined), the “cell shape (Z-score)” value came out at 1.33. The same measure for `C/C(=C\CC[C@@H](C)[C@H]1CC[C@@]2(C)C3CC[C@H]4C(C)(C)[C@@H](OC5OC(CO)C(OC6OC(CO)C(O)C(O)C6O)C(O)C5O)CC[C@@]45C[C@@]35CC(O)[C@]12C)C(=O)O` (some centres undefined): 0.155; for `COc1cc2c(c(OC)c1OC)CCc1cc(O)c(O)cc1-2`: -0.208; for `COc1cc2c(c(OC)c1OC)-c1cc3c(cc1C[C@H]1C(=O)OC[C@@H]1C2)OCO3`: 0.816. The same measure for `CC(C)N1C[C@@H](C)[C@H](CN(C)Cc2ccc(Oc3ccccc3)cc2)Oc2c(NC(=O)c3ccncc3)cccc2C1=O`: 2.27; for `C=C1C(=O)O[C@@H]2[C@H]3C(=C)[C@@H](O[C@@H]4O[C@H](CO)[C@@H](O)[C@H](O)[C@H]4O)C[C@H]3C(=C)C[C@@H](O)[C@@H]12`: 2.36. In the case of `COc1cc2c(c(OC)c1OC)C[C@H]1COC(=O)[C@@H]1Cc1c-2cc(OC)c(OC)c1OC`, the “cell shape (Z-score)” value was -9.6. The same measure for `CC1(C)C2CC[C@]3(C)C(C(=O)C=C4[C@H]5C[C@@](C)(C(=O)O)CC[C@]5(C)CC[C@]43C)[C@@]2(C)CC[C@@H]1O` (some centres undefined): 0.344. `CCCCCCCCc1ccc(-c2ccc(C(=O)O)cc2)cc1`: the “cell shape (Z-score)” value was 7.84.

Take `CCOC(=O)N[C@@H]1CC[C@@H]2[C@@H](C1)C[C@H]1C(=O)O[C@H](C)[C@H]1[C@H]2/C=C/c1ccc(-c2cccc(F)c2)cn1`: the “cell shape (Z-score)” value amounted to 5.12. With `Cc1ccccc1NC(=N)Nc1ccccc1C`, the “cell shape (Z-score)” value amounted to 2.28. Turning to `CC(C)CC1NC(=O)C2CCCN2C1=O` (centres undefined), the “cell shape (Z-score)” value amounted to 2.84. `O=C1c2cccc(O)c2C(=O)c2c(O)cccc21`: the “cell shape (Z-score)” value was 3.05. The same measure for `O=C1c2ccc(Nc3ccc(F)cc3F)cc2CCc2ccc(OC[C@H](O)CO)cc21`: -6.5. As to `C=C1C(=O)O[C@@H]2[C@H]3C(CO)=CC(=O)C3=C(C)C[C@H](OC(=O)Cc3ccc(O)cc3)[C@@H]12`, the “cell shape (Z-score)” value was -6.23. The same measure for `CC1(C)CC[C@]2(C(=O)O[C@@H]3O[C@H](CO[C@@H]4O[C@H](CO)[C@@H](O)[C@H](O)[C@H]4O)[C@@H](O)[C@H](O[C@@H]4O[C@H](CO)[C@@H](O)[C@H](O)[C@H]4O)[C@H]3O)CC[C@]3(C)C(=CCC4[C@@]5(C)CC[C@H](O)[C@@](C)(C(=O)O)C5CC[C@]43C)C2C1` (some centres undefined): 1.07; for `CN(C)CCCSC(=N)N`: 0.27.

In the case of `C[C@@H](NC(=O)/C(C#N)=C\c1ccc(O)c(O)c1)c1ccccc1`, the “cell shape (Z-score)” value is 0.038. The same measure for `CC(=O)O[C@H]1C(=O)[C@@]2(C)[C@H]([C@H](OC(=O)c3ccccc3)[C@]3(O)C[C@H](OC(=O)[C@H](O)[C@@H](NC(=O)c4ccccc4)c4ccccc4)C(C)=C1C3(C)C)[C@]1(OC(C)=O)CO[C@@H]1C[C@@H]2O`: -5.5; for `CC1=C(CO)C(=O)OC([C@@H](C)[C@H]2CCC3C4CC=C5C[C@@H](O[C@@H]6O[C@H](CO)[C@@H](O)[C@H](O)[C@H]6O)C[C@H](O)[C@]5(C)C4CC[C@@]32C)C1` (some centres undefined): 1.5. For `COc1ccc(-c2oc3c(CC=C(C)C)c(O[C@@H]4O[C@H](CO)[C@@H](O)[C@H](O)[C@H]4O)cc(O)c3c(=O)c2O[C@@H]2O[C@@H](C)[C@H](O)[C@@H](O)[C@H]2O)cc1`, the “cell shape (Z-score)” value was -2.65. `Cc1cc2nc3c(=O)[nH]c(=O)nc-3n(C[C@@H](O)[C@@H](O)[C@@H](O)CO)c2cc1C`: the “cell shape (Z-score)” value is 0.422. The same measure for `Nc1ccc(S(=O)(=O)NC(=O)c2ccccc2)cc1`: 0.441; for `O=C(O)c1ccc(NCc2nc3cc4ccccc4cc3[nH]2)cc1`: 1.43.

`COc1cc(C[C@@H]2COC(c3ccc(O[C@@H]4O[C@H](CO)[C@@H](O)[C@H](O)[C@H]4O)c(OC)c3)[C@@H]2CO)ccc1O[C@@H]1O[C@H](CO)[C@@H](O)[C@H](O)[C@H]1O` (some centres undefined): the “cell shape (Z-score)” value is 2.98. The value for `CC(Nc1nc(N2CCCC2)nc2ccccc12)c1ccccc1` (centres undefined) was -7.72; that for `C[C@H]1CN([C@@H](C)CO)S(=O)(=O)c2ccc(C#Cc3ccccc3F)cc2O[C@H]1CN(C)C(=O)Cc1ccncc1` was 2.68; that for `CCCn1c(=O)c(C)cn2nc(N)nc12` was 3.53. The value for `Cc1cc(NS(=O)(=O)c2ccc(N)cc2)no1` was -8.11.

As for `C[C@@H]1O[C@@H](O[C@@H]2[C@@H](O)[C@H](OC(=O)[C@]34CCC(C)(C)CC3C3=CCC5[C@@]6(C)CC[C@H](OC7OC(CO)C(OC8OCC(O)C(O)C8O)C(O)C7O)C(C)(C)C6CC[C@@]5(C)[C@]3(C)CC4O)O[C@H]2CO)[C@H](O)[C@H](O)[C@H]1O[C@H]1OC[C@](O)(CO)[C@H]1O` (some centres undefined), the “cell shape (Z-score)” value was -11.6. As for `CC(C)c1ccc(Cn2ccc3c4c(N)nc(NC5CC5)nc4ccc32)cc1`, the “cell shape (Z-score)” value is -4.69. The value for `CCNC(=O)[C@@H]1CCCN1C(=O)[C@H](CCCNC(=N)N)NC(=O)[C@H](CC(C)C)NC(=O)[C@@H](COC(C)(C)C)NC(=O)[C@H](Cc1ccc(O)cc1)NC(=O)[C@H](CO)NC(=O)[C@H](Cc1c[nH]c2ccccc12)NC(=O)[C@H](Cc1cnc[nH]1)NC(=O)C1CCC(=O)N1` (some centres undefined) was -0.749; that for `Cc1cc(O)c(C=O)c2c1C(=O)Oc1c(C)c(O)c3c(c1O2)C(O)OC3=O` (centres undefined) was 1.11. The same measure for `CCCSc1ccc2[nH]c(NC(=O)OC)nc2c1`: -3.67; for `Nc1cc(-c2ccncc2)c[nH]c1=O`: 0.0533; for `Cc1cc(=O)oc2c(O)c(O)ccc12`: 1.41. The same measure for `Oc1ccc(-c2nc(-c3ccc(F)cc3)c(-c3ccncc3)[nH]2)cc1`: -5.27; for `CCCCCC1C(=O)O/C(=C\C(=O)O)C1=O` (centres undefined): -1.15; for `COc1ccc2nc(NC(=O)Nc3ccccc3)sc2c1`: 2.21. For `CS(=O)(=O)c1ccc(-c2nc(-c3ccc(F)cc3)c(-c3ccncc3)[nH]2)cc1`, the “cell shape (Z-score)” value stood at 1.46.

For `CS(=O)c1ccc(-c2nc(-c3ccc(F)cc3)c(-c3ccncc3)[nH]2)cc1` (centres undefined), the “cell shape (Z-score)” value is 3.26.

In the case of `C=C1[C@@H](C2=CC(=O)OC2)CC[C@@]2(O)[C@@H]1CC1[C@H]2CC[C@@H]2C[C@@H](O[C@H]3O[C@@H](C)[C@@H](O[C@@H]4O[C@H](CO[C@@H]5O[C@H](CO)[C@@H](O)[C@H](O)[C@H]5O)[C@@H](O)[C@H](O)[C@H]4O)[C@H](OC)[C@H]3O)CC[C@]12C` (some centres undefined), the “cell shape (Z-score)” value is -4.99. The value for `CCN1CCN(c2cc3c(cc2F)c(=O)c(C(=O)O)cn3C2CC2)CC1` was -0.0252; that for `C=C1CC(O)C2C(=C)C(=O)OC2C2C(=C)C(OC3OC(CO)C(O)C(OC(=O)/C=C/c4ccc(O)c(O)c4)C3O)CC12` (centres undefined) was -1.95. The same measure for `COc1ccc2c(C)cc(=O)oc2c1`: 4.64; for `CCCCc1ccc2[nH]c(NC(=O)OC)nc2c1`: -5.71 and -2.34; for `O=C(Nc1ccc([N+](=O)[O-])cc1Cl)c1cc(Cl)ccc1O`: -4.1 ± 4.2. The value for `C=C1CC[C@@H]2[C@](C)(CO)[C@H](O)CC[C@@]2(C)[C@@H]1CC(O)C1=CCOC1=O` (some centres undefined) was -2.2 ± 3.4. `O=Cc1ccccc1O[C@@H]1O[C@H](CO)[C@H](O)[C@@H](O)[C@H]1O`: the “cell shape (Z-score)” value came to -0.838.
